25 compounds from ChEMBL document CHEMBL4296182, “CO-ADD screening of NIH NCI Diversity Set V” can be followed below.

One experiment concerns Staphylococcus aureus. The experiment in a line: Antibacterial activity against Staphylococcus aureus MRSA ATCC 43300 (CO-ADD:GP_020); MIC in CAMBH media using NBS plates, by Resazurin F(560/590). In kind it is functional. To be noted: Concentration 20 uM, ASSAY_TEST Inhibition of Bacterial Growth, detection method Resazurin, Fluorescence (ex560/em590), MEDIA CAMHB, plate type 384well, CORNING #3640, time 18 hr.

A further experiment concerns Acinetobacter baumannii. The experiment is described as follows: Antibacterial activity against Acinetobacter baumannii ATCC 19606 (CO-ADD:GN_034); MIC in CAMBH media using NBS plates, by Resazurin F(560/590). It is filed as functional. To be noted: Concentration 20 uM, ASSAY_TEST Inhibition of Bacterial Growth, detection method Resazurin, Fluorescence (ex560/em590), MEDIA CAMHB, plate type 384well, CORNING #3640, time 18 hr.

The test system of another experiment is Escherichia coli. The experiment is described as follows: Antibacterial activity against Escherichia coli ATCC 25922 (CO-ADD:GN_001); MIC in CAMBH media using NBS plates, by Resazurin F(560/590). It is filed as functional. To be noted: Concentration 20 uM, ASSAY_TEST Inhibition of Bacterial Growth, detection method Resazurin, Fluorescence (ex560/em590), MEDIA CAMHB, plate type 384well, CORNING #3640, time 18 hr.

A further experiment concerns Klebsiella pneumoniae. To be noted: Concentration 20 uM; ASSAY_TEST Inhibition of Bacterial Growth; detection method Absorption (OD600); MEDIA CAMHB; plate type 384well; NBS; CORNING #3640; time 18 hr.
In another experiment the test system is Candida albicans. To be noted: 20 µM.
The test system of another experiment is Cryptococcus neoformans. To be noted: Concentration 20 uM; ASSAY_TEST Inhibition of Fungal Growth; detection method Resazurin; Absorption (OD600-OD570); plate type 384well; NBS; CORNING #3640.

For part of these data: Measured potencies and affinities stand elsewhere.

With `CC(=O)CC[N+](C)(C)C.[I-]`, the Inhibition is 1.22% with Staphylococcus aureus; -9.05% with Acinetobacter baumannii; 1.86% in the experiment on Escherichia coli; 4.32% with Klebsiella pneumoniae; 4.03% in the experiment with Candida albicans; -9.72% in the experiment on Cryptococcus neoformans.

In the case of `CC1=NN(c2ccccc2)C(=O)C1/N=N/c1ccc(S(N)(=O)=O)cc1` (stereo not given), the Inhibition is -7.63% in the experiment with Staphylococcus aureus; 9.06% in the experiment on Acinetobacter baumannii; 7.33% with Escherichia coli; 5.84% in the experiment with Klebsiella pneumoniae; 11.2% with Candida albicans; -4.3% in the experiment with Cryptococcus neoformans.

Consider `Nc1nnc(S)n1-c1ccc(Cl)cc1`, for which the Inhibition with Staphylococcus aureus is 10.79%; with Acinetobacter baumannii, -9.57%; in the experiment on Escherichia coli, 13.33%; with Klebsiella pneumoniae, -2.18%; with Candida albicans, 11.3%; with Cryptococcus neoformans it was -11.28%.

As to `CC(=O)O.COc1ccc2nccc(/C=C/c3ccnc4ccc(OC)cc34)c2c1`, the Inhibition was 1.03% in the experiment on Staphylococcus aureus; -11.4% in the experiment with Acinetobacter baumannii; 10.64% in the experiment with Escherichia coli; 6.2% with Klebsiella pneumoniae; 5.73% in the experiment with Candida albicans; -5.13% in the experiment on Cryptococcus neoformans.

Take `O=C1C2C3C=CC(CC3)C2S(=O)(=O)C2C3C=CC(CC3)C12` (stereo not given): the Inhibition was 13.49% in the experiment on Staphylococcus aureus; 12.35% in the experiment with Acinetobacter baumannii; 8.07% in the experiment on Escherichia coli; 7.08% in the experiment with Klebsiella pneumoniae; 3.05% in the experiment on Candida albicans; -7.34% in the experiment with Cryptococcus neoformans.

For the compound `Clc1cc2c(nn1)Nc1ccccc1S2`, the Inhibition is -2.08% with Staphylococcus aureus; 9.37% with Acinetobacter baumannii; 10.31% in the experiment on Escherichia coli; 10.14% with Klebsiella pneumoniae; 0.32% in the experiment with Candida albicans; -16.64% with Cryptococcus neoformans.

Consider `Cc1cccnc1NC(=O)c1csnn1`, for which the Inhibition is 5.73% in the experiment with Staphylococcus aureus; -12.69% with Acinetobacter baumannii; 4.7% in the experiment with Escherichia coli; 9.01% with Klebsiella pneumoniae; -1.09% in the experiment on Candida albicans; -4.1% in the experiment on Cryptococcus neoformans.

For `S=C(Nc1ccccc1)c1ccccn1`, the Inhibition was 3.41% with Staphylococcus aureus; -5.82% in the experiment with Acinetobacter baumannii; 1.02% in the experiment on Escherichia coli; 19.37% in the experiment on Klebsiella pneumoniae; 25.9% with Candida albicans; -3.26% in the experiment on Cryptococcus neoformans.

In the case of `CCOC(=O)c1nn(-c2ccccc2)cc1O`, the Inhibition with Staphylococcus aureus was -14.3%; with Acinetobacter baumannii, -10.69%; in the experiment on Escherichia coli it was -0.72%; in the experiment on Klebsiella pneumoniae, -1.36%; in the experiment with Candida albicans, 0.93%; with Cryptococcus neoformans, -2.21%.

For `Oc1ccccc1Nc1ccccn1`, the Inhibition in the experiment with Staphylococcus aureus is 8.12%; in the experiment with Acinetobacter baumannii it was -5.24%; with Escherichia coli, 13.47%; in the experiment on Klebsiella pneumoniae, 16.23%; in the experiment on Candida albicans, 1.04%; in the experiment on Cryptococcus neoformans it was -3.55%.

Regarding `Cn1nc(N)c2ncc(C(Cl)(Cl)Cl)nc21`, the Inhibition is -7.62% in the experiment with Staphylococcus aureus; -8.78% in the experiment with Acinetobacter baumannii; 5.5% with Escherichia coli; 9.07% in the experiment with Klebsiella pneumoniae; 10.5% in the experiment on Candida albicans; -10.84% in the experiment with Cryptococcus neoformans.

In the case of `CC(C)c1cc(C(C)C)n2nc(N)nc2n1`, the Inhibition is 6.67% in the experiment on Staphylococcus aureus; 8.95% in the experiment with Acinetobacter baumannii; 5.1% in the experiment with Escherichia coli; 0.39% in the experiment with Klebsiella pneumoniae; -0.42% in the experiment on Candida albicans; -7.51% with Cryptococcus neoformans.

With `CSc1nc2cc(S(=O)(=O)N3CCCCC3)ccc2s1`, the Inhibition in the experiment with Staphylococcus aureus is 2.12%; in the experiment on Acinetobacter baumannii, 9.92%; in the experiment with Escherichia coli it was -7.83%; in the experiment on Klebsiella pneumoniae, 10.24%; in the experiment on Candida albicans, 7.84%; in the experiment on Cryptococcus neoformans, 2.72%.

As to `CCOC(=O)Cn1nc2oc(=O)c(CCN3CCN(c4ccccc4OC)CC3)c(C)c2c1C`, the Inhibition in the experiment with Staphylococcus aureus is 17.7%; with Acinetobacter baumannii, -3.04%; with Escherichia coli, 11.66%; in the experiment with Klebsiella pneumoniae, 16.06%; in the experiment with Candida albicans it was 2.37%; with Cryptococcus neoformans, -3.33%.

For `NC(=O)c1ccc(/N=N/c2c(O)c3ccccc3[nH]c2=O)cc1`, the Inhibition in the experiment with Staphylococcus aureus is 1.45%; in the experiment on Acinetobacter baumannii, 0.09%; with Escherichia coli, 1.38%; with Klebsiella pneumoniae it was 17.01%; in the experiment with Candida albicans, 24%; in the experiment on Cryptococcus neoformans, -1.63%.

As to `COc1cccc(/C=C2\CCc3ccccc3C2=O)c1`, the Inhibition in the experiment on Staphylococcus aureus is 5.14%; with Acinetobacter baumannii, -13.61%; in the experiment on Escherichia coli, 8.53%; in the experiment with Klebsiella pneumoniae, 8.43%; in the experiment on Candida albicans it was 9.78%; in the experiment on Cryptococcus neoformans, -15.01%.

On to `CC(C1=C(CCN(C)C)Cc2ccccc21)c1ccccn1.O=C(O)/C=C\C(=O)O` (stereo not given) [DIMETHINDENE MALEATE], for which the Inhibition in the experiment on Staphylococcus aureus was 21.63%; in the experiment with Acinetobacter baumannii it was -11.43%; with Escherichia coli, 16.27%; in the experiment with Klebsiella pneumoniae it was 18.33%; in the experiment with Candida albicans, 1.91%; in the experiment on Cryptococcus neoformans, -1.76%.

Take `OCC1CCCC(n2cnc3c(S)ncnc32)O1` (stereo not given): the Inhibition in the experiment on Staphylococcus aureus was 9.66%; with Acinetobacter baumannii, 5.96%; with Escherichia coli it was 6.02%; with Klebsiella pneumoniae, 14.91%; in the experiment on Candida albicans, 14%; in the experiment with Cryptococcus neoformans it was -13.51%.

As to `NC(=O)c1nc2c([nH]c1=O)CCCC2`, the Inhibition in the experiment on Staphylococcus aureus is 15.95%; in the experiment on Acinetobacter baumannii, -15.59%; with Escherichia coli, 13.49%; with Klebsiella pneumoniae it was -0.68%; in the experiment on Candida albicans, -0.94%; with Cryptococcus neoformans it was -4.35%.

In the case of `Cc1cc(O)c2c(O)[nH]nc2n1`, the Inhibition in the experiment on Staphylococcus aureus is 14.32%; with Acinetobacter baumannii, -13.07%; in the experiment with Escherichia coli, 7.82%; with Klebsiella pneumoniae it was 1.49%; in the experiment on Candida albicans, -3.37%; with Cryptococcus neoformans, -5%.

On to `Cc1ccc(C#CC(C)(O)C(C)(C)C)cn1` (stereo not given), for which the Inhibition in the experiment with Staphylococcus aureus is 4.47%; in the experiment on Acinetobacter baumannii, 10.01%; in the experiment with Escherichia coli it was 1.4%; in the experiment on Klebsiella pneumoniae, 18.58%; in the experiment on Candida albicans it was 7.24%; in the experiment with Cryptococcus neoformans, -1.46%.

Regarding `CSc1cccc(NC(=O)Nc2nc3c(C)cccc3s2)c1`, the Inhibition was -3.9% in the experiment on Staphylococcus aureus; 2.69% in the experiment with Acinetobacter baumannii; 8.83% in the experiment with Escherichia coli; 7.86% in the experiment on Klebsiella pneumoniae; -0.92% in the experiment with Candida albicans; -2.59% in the experiment on Cryptococcus neoformans.

With `Cc1ccc(S(=O)(=O)N2CC=C(N)N2)cc1`, the Inhibition with Staphylococcus aureus was 16.25%; with Acinetobacter baumannii, -10.87%; in the experiment on Escherichia coli, 9.9%; with Klebsiella pneumoniae, 8.77%; in the experiment on Candida albicans, -1.38%; in the experiment on Cryptococcus neoformans, -12.82%.

For the compound `Cc1cc(NC(=O)OC(C)C)ccc1-c1ccc(NC(=O)OC(C)C)cc1C`, the Inhibition with Staphylococcus aureus is 6.05%; in the experiment with Acinetobacter baumannii, 1.04%; in the experiment on Escherichia coli, -21.51%; in the experiment with Klebsiella pneumoniae, 2.57%; in the experiment on Candida albicans it was 2.22%; with Cryptococcus neoformans, 33.06%.

As for `COc1cc(S(N)(=O)=O)c(OC)cc1N`, the Inhibition with Staphylococcus aureus is 4.84%; with Acinetobacter baumannii, -10.8%; with Escherichia coli it was 11.54%; with Klebsiella pneumoniae, 5.18%; in the experiment on Candida albicans, 1.19%; in the experiment with Cryptococcus neoformans it was -0.85%.
